From the supplement of paper PMC11732987, “Enantioselective OTUD7B fragment discovery through chemoproteomics screening and high-throughput optimisation” (Communications Chemistry, 2025)

What was measured:
Assay in all cases: log2 ratio of Biotin-Ahx-Ub-VS probe labelling (fragment/DMSO); higher = less target engagement (more negative = stronger competition), active = hit call of the paper (q ≤ 0.05, log2 ratio ≤ -1)
Details in all cases: compound concentration: 200 uM; treatment time: 3 h
OTUD6B = molecular target: T1, OTUD6B (UniProt Q8N6M0)
T1 sequence (whole entry): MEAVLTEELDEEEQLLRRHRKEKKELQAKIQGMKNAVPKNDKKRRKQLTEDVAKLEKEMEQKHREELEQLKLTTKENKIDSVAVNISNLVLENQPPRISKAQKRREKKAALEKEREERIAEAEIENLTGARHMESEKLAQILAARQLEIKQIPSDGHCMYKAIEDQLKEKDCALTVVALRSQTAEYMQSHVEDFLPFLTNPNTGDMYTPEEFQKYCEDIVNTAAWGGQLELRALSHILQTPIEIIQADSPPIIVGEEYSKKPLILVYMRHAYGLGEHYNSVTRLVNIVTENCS
Method in brief: (§1)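 Global-median-normalised Spectronaut label-free quantities were compared by unpaired t-test, and values are average log2 ratios of fragment over vehicle. Only proteins with ≥2 unique peptides were used. HEK293T lysate (495 µg per sample) was treated in triplicate with fragment at 200 µM or vehicle for 3 h and then with Biotin-Ahx-Ub-VS at 0.5 µM final for 1 h. Labelled DUBs were then NeutrAvidin-enriched, digested with LysC and trypsin, and run by diaPASEF LC-MS/MS.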

OTUD7B = molecular target: T2, OTUD7B (UniProt Q6GQQ9)
T2 sequence (whole entry): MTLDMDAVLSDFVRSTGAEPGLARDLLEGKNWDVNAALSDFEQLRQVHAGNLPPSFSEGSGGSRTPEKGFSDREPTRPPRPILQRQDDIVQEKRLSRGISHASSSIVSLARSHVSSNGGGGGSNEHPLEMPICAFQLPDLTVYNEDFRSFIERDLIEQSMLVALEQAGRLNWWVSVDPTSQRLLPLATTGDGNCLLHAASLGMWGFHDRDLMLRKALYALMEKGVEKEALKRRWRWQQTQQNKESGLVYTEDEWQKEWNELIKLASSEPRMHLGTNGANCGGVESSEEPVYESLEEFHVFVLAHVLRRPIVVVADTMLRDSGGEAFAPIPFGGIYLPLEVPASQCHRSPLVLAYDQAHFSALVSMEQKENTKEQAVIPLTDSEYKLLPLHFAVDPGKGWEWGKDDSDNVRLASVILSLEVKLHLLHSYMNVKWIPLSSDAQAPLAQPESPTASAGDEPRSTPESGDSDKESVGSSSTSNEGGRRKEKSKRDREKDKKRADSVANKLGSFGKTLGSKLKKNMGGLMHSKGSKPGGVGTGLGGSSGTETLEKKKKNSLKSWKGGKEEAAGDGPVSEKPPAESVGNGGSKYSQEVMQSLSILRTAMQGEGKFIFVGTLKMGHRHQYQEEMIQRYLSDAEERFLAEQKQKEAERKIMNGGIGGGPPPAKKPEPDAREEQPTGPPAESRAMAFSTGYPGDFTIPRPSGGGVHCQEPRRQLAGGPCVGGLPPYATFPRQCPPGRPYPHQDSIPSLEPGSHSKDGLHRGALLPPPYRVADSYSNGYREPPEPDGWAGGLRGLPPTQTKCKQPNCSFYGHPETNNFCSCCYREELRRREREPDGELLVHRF
Method in brief: as §1

PRPF8 = PRPF8 (UniProt Q6P2Q9)
Method in brief: as §1

PSMD7 = molecular target: T3, PSMD7 (UniProt P51665)
T3 sequence (whole entry): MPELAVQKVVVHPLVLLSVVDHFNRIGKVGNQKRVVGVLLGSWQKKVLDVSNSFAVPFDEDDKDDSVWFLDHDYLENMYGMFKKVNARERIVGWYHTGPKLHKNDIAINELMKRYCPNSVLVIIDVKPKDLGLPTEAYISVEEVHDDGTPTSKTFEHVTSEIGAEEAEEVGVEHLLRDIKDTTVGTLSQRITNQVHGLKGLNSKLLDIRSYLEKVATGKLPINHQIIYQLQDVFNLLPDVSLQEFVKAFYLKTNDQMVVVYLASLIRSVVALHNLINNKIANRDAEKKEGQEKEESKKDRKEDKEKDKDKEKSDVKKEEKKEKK
Method in brief: as §1

UCHL1 = UCHL1 (UniProt P09936)
Chain of UCHL1 (P09936 whole entry, looked up): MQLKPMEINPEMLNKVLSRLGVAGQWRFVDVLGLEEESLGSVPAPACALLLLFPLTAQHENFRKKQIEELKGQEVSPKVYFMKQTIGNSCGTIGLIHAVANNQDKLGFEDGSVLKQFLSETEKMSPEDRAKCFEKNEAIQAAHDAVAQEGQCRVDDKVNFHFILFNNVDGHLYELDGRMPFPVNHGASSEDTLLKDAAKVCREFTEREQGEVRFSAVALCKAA
Method in brief: as §1

UCHL3 = molecular target: T4, UCHL3 (UniProt P15374)
T4 sequence (whole entry): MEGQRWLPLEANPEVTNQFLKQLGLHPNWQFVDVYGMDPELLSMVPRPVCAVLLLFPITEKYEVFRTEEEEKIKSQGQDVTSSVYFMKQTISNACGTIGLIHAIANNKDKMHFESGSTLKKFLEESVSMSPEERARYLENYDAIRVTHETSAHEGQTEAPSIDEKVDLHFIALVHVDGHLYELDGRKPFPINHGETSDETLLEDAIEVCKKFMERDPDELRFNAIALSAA
Method in brief: as §1

UCHL5 = molecular target: T5, UCHL5 (UniProt Q9Y5K5)
T5 sequence (whole entry): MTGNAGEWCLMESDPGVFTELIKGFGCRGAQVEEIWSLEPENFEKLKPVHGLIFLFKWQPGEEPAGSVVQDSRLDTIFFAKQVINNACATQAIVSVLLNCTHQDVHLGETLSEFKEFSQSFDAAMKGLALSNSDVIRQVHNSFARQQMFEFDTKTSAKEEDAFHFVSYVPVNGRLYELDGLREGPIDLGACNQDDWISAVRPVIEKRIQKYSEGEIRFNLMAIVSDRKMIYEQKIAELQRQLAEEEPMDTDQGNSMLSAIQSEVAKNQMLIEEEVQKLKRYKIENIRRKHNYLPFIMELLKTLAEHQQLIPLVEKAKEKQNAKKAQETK
Method in brief: as §1

USP10 = USP10 (UniProt Q14694)
Chain of USP10 (Q14694 whole entry): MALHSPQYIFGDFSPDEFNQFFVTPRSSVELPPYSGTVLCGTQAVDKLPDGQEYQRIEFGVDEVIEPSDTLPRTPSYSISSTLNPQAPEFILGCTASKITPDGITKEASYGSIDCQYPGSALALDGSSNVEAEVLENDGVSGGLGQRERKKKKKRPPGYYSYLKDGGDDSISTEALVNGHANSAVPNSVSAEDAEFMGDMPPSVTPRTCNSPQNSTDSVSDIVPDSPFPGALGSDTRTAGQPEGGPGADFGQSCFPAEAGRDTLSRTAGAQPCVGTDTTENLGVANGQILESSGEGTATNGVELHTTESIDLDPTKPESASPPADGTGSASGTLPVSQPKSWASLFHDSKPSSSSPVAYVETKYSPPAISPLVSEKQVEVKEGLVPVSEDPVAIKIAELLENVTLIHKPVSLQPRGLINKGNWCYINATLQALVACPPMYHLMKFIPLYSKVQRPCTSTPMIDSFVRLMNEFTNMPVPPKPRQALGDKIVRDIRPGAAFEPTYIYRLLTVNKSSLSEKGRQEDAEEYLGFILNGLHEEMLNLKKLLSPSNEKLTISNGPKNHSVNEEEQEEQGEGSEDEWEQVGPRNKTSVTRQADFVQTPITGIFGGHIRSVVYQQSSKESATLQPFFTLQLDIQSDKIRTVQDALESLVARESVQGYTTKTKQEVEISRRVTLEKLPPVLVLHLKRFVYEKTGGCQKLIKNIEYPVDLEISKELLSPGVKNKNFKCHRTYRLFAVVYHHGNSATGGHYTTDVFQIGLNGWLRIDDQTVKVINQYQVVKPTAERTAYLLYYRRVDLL
Method in brief: as §1

USP15 = molecular target: T6, USP15 (UniProt Q9Y4E8)
T6 sequence (whole entry): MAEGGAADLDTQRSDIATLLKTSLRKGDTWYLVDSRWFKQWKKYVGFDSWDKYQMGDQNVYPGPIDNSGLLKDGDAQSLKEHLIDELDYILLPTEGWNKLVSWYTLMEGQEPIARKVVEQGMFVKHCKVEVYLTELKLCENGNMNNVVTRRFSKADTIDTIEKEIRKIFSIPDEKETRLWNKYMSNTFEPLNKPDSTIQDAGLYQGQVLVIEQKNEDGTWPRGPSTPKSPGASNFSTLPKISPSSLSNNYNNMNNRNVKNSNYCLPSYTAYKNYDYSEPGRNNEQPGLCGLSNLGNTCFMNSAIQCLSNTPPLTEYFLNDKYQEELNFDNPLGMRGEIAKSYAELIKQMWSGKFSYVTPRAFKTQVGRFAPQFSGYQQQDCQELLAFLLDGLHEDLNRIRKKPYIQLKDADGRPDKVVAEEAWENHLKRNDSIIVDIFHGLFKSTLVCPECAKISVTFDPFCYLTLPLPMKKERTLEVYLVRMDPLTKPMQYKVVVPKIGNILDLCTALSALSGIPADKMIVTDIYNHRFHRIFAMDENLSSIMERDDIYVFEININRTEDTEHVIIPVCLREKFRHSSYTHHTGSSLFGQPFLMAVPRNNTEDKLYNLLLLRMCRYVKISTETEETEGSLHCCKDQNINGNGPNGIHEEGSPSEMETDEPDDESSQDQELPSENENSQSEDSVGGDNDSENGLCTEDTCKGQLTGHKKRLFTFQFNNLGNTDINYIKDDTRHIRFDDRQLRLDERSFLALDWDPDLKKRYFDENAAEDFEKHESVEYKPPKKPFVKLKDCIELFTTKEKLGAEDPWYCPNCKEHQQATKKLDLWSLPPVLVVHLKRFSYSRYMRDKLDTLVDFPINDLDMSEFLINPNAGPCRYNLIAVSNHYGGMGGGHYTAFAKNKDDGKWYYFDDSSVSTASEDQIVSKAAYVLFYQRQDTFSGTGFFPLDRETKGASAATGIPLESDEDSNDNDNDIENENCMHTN
Method in brief: as §1

Measured: log2 ratio of Biotin-Ahx-Ub-VS probe labelling

Cl.O=C(CCl)N1CCC(n2nc3ccccc3n2)CC1
inactive: OTUD6B -0.35 | OTUD7B -0.287 | PRPF8 0.224 | PSMD7 -0.494 | UCHL1 -0.9 | UCHL3 -0.23 | UCHL5 -0.457 | USP10 -0.135 | USP15 -0.702
